# Reference: PubChem BioAssay (NCATS)
# Inconclusive results are not listed. A call without a number means that no potency is given here. Active and inactive are the calls of the source. Unless noted, the call rests on the fitted dose curve; in most records, active means well fitted curve in the direction sought with a large enough effect; inconclusive means small, poorly fitted or top-dose-only effect, or another doubt; inactive means no such curve, though single readings can be large; an effect the other way counts as inactive or inconclusive.
# Experiments:
# [1] = target: Catechol O-methyltransferase (Homo sapiens) (UniProt P21964); assay: Confirmatory Screen for Target Class Profiling of Small Molecule Inhibitors of Methyltransferases (AID 1745852; calls by dose curve; further: potency means the concentration at half of the fitted maximal effect); conditions: MTase-Glo luminescence, SAH detection, recombinant enzyme; measured here: COMT max response; stronger effect = lower value
# Sequence of Catechol O-methyltransferase (Homo sapiens) (P21964 whole entry, looked up): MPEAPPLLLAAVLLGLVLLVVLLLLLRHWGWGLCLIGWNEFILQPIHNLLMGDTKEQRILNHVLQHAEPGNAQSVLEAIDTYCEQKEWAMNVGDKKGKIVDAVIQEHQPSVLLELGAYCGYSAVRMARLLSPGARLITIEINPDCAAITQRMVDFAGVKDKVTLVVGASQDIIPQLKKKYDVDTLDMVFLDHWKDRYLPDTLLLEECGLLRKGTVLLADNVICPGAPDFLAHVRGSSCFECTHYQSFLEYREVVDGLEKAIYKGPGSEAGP
# [2] = target: Guanidinoacetate N-methyltransferase (Homo sapiens) (UniProt Q14353); assay: as above; conditions: MTase-Glo luminescence, SAH detection, recombinant enzyme; activity change, negative = inhibition: at 57.3 µM (top of the series) unless noted
# [3] = target: Nicotinamide N-methyltransferase (Homo sapiens) (UniProt P40261); assay: as above; conditions: MTase-Glo luminescence, SAH detection, recombinant enzyme; measured here: NNMT max response; stronger effect = lower value
# Sequence of Nicotinamide N-methyltransferase (Homo sapiens) (P40261 whole entry, looked up): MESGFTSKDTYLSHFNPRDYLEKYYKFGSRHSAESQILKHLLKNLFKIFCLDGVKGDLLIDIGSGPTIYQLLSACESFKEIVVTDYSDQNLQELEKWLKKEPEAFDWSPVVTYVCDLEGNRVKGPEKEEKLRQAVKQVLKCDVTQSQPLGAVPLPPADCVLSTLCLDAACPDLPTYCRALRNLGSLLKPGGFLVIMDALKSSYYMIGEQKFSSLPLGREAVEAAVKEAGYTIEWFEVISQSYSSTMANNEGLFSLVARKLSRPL
# [4] = target: Phenylethanolamine N-methyltransferase (Homo sapiens) (UniProt P11086); assay: as above; conditions: MTase-Glo luminescence, SAH detection, recombinant enzyme; measured here: PNMT max response; stronger effect = lower value
# Sequence of Phenylethanolamine N-methyltransferase (Homo sapiens) (P11086 whole entry, looked up): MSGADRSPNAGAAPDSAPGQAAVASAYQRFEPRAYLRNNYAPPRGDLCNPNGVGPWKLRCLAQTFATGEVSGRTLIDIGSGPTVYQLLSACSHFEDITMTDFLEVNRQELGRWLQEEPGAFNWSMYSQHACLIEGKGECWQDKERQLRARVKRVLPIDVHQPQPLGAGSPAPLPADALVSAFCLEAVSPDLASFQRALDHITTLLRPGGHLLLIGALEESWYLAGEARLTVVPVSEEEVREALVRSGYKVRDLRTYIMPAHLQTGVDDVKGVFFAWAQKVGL
# [5] = target: Metallo-beta-lactamase type 2 (Klebsiella pneumoniae) (UniProt C7C422); assay: qHTS to identify inhibitors of the New Delhi Metallo-beta-lactamase (NDM): assay validation screen against the NCATS LOPAC Collection (AID 1794843); conditions: NDM-1 enzyme, nitrocefin hydrolysis, absorbance 485 nm; series mostly up to 38.4 µM; further: potency means the concentration at half of the fitted maximal effect;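 on activity change, negative = inhibition: nitrocefin turnover by NDM-1 measured as 485 nm absorbance at plateau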
# Sequence of Metallo-beta-lactamase type 2 (Klebsiella pneumoniae) (C7C422 whole entry, looked up): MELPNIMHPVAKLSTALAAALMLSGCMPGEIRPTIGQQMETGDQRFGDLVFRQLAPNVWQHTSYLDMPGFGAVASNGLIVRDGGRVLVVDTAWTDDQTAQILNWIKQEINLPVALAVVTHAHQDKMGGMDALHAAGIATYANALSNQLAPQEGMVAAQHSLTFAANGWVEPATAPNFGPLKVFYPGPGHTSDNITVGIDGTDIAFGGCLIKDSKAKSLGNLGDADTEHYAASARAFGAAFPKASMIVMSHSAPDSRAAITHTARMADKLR
# How it was run: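 Enzyme 2 nM final, 50 mM HEPES pH 7.0, 1 uM ZnSO4, 0.01% Tween20; cpds in DMSO, preincub w/ enzyme; + nitrocefin (50 uM stock); A485 at plateau; no-enzyme column as blank.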
# [6] = target: Glutathione peroxidase 1 (Homo sapiens) (UniProt P07203); assay: Primary qHTS Assay for Inhibitors of Recombinant Selenoprotein Glutathione Peroxidase 1 (GPX1) (AID 1845191); conditions: recombinant GPX1, GR-coupled NADPH fluorescence, 15 min; series mostly up to 48.8 µM; further: nearly all actives have a fitted effect of over 65% in size
# Sequence of Glutathione peroxidase 1 (Homo sapiens) (P07203 whole entry, looked up): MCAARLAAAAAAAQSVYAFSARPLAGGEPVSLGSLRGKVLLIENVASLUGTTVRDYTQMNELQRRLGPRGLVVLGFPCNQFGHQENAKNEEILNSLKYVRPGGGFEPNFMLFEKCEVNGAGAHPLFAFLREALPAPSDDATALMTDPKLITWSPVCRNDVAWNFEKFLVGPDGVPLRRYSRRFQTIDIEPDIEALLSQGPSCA
# How it was run: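 Recombinant GPX1 (10 nM final) was preincubated with compound for 30 min at room temperature, then reacted with 1 mM GSH, 0.5 mM CHP, 0.5 mM NADPH and 100 nM glutathione reductase; NADPH fluorescence (340/450 nm) was read at 0 and 15 min.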
# [7] = target: Phospholipid hydroperoxide glutathione peroxidase GPX4 (Homo sapiens) (UniProt P36969); assay: Primary qHTS Assay for Inhibitors of Recombinant Selenoprotein Glutathione Peroxidase 4 (GPX4) (AID 1845192); conditions: recombinant GPX4, GR-coupled NADPH fluorescence, 15 min; series mostly up to 50 µM; further: nearly all actives have a fitted effect of over 65% in size
# Sequence of Phospholipid hydroperoxide glutathione peroxidase GPX4 (Homo sapiens) (P36969 whole entry, looked up): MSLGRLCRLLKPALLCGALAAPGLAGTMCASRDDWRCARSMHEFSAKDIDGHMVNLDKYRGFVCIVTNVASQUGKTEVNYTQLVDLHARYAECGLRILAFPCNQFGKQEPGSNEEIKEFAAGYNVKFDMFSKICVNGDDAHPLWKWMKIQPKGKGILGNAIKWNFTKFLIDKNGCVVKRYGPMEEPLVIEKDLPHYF
# How it was run: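 GR-coupled readout: 100 nM GR, 1 mM GSH, 0.5 mM NADPH; NADPH fluorescence (ex 340/em 450 nm) read at t=0 and after 15 min RT. GPX4 200 nM, preincubated 30 min with compound; substrate 0.5 mM CHP.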
# [8] = NCATS anti-infectives library activity on HEK293 viability as a counter-qHTS vs the C. elegans viability qHTS (AID 1745854); conditions: HEK293 viability counter-screen; series mostly up to 41.8 µM;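 further: HEK293 cells exposed to compounds for 24 hr before the viability read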
# How it was run: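 Compounds were acoustically plated (several concentrations, 1:5, final up to 41.7 uM), then 1500 HEK293 cells added per well and incubated 24 hr at 37C, 5% CO2. CellTiter-Glo was added and luminescence read after 10 min.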
# [9] = target: Luciferin 4-monooxygenase (Photinus pyralis) (UniProt P08659); assay: Primary firefly luciferase (FLuc) qHTS assay for identification of artifact compounds. (AID 1845220); conditions: purified firefly luciferase, luminescence, 5 min; series mostly up to 54.1 µM; further: nearly all actives have a fitted effect of over 60% in size
# How it was run: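 Reaction readout was CCD-imaged luminescence, taken 5 min after adding 10 nM purified firefly enzyme to compound-treated wells holding 10 uM luciferin and ATP in pH 7.6 buffer.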
# [10] = Primary fluorescence-based thiol-reactive (MSTI) qHTS assay for identification of artifact compounds. (AID 1845221); conditions: MSTI thiol-reactivity probe, 1 h; series mostly up to 53.8 µM;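 further: thiol-reactive compounds lower the probe fluorescence signal; nearly all actives have a fitted effect of over 65% in size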
# How it was run: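 MSTI probe at 4 uM final in 2% DMSO/PBS pH 7.4; compounds, 1 h at room temperature in dark. Fluorescence Ex/Em 525/598 nm, normalised to Acetyl-MSTI and MSTI, fitted to 4-parameter Hill.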
# [11] = target: Rap guanine nucleotide exchange factor 3 (Homo sapiens) (UniProt O95398); assay: Confirmatory qHTS for agonist of cAMP-regulated guanine nucleotide exchange factor 3 (EPAC1) (AID 1645881); conditions: EPAC1 Rap1B BODIPY-GDP exchange fluorescence; series mostly up to 154 µM;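 further: EPAC1 catalysed release of BODIPY-GDP from Rap1B seen as fluorescence loss; nearly all actives have a fitted effect of over 75% in size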
# Sequence of Rap guanine nucleotide exchange factor 3 (Homo sapiens) (O95398 whole entry, looked up): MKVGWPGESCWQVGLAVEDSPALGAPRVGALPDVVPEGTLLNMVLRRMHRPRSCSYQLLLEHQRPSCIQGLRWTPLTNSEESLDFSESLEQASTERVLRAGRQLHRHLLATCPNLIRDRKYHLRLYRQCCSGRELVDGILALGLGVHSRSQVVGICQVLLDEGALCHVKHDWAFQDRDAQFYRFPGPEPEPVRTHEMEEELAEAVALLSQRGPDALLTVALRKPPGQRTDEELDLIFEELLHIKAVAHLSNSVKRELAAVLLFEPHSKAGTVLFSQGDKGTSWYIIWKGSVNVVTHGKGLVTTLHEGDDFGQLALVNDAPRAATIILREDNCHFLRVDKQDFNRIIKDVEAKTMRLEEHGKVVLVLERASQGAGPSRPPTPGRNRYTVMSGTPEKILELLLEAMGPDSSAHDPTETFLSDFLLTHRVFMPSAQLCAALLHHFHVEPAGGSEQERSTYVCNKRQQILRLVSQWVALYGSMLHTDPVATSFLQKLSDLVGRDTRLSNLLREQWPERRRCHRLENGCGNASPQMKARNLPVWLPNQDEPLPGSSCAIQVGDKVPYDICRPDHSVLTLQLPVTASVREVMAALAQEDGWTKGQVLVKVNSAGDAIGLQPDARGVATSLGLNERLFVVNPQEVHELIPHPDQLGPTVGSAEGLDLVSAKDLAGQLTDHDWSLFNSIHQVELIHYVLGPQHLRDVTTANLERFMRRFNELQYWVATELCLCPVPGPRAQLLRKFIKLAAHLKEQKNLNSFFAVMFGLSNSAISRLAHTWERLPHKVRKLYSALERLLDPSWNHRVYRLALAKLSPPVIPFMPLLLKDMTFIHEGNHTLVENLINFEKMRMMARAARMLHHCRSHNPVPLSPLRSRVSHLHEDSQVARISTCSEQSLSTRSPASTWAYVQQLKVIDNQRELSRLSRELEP
# [12] = target: Rap guanine nucleotide exchange factor 4 (Homo sapiens) (UniProt Q8WZA2); assay: Confirmatory qHTS for agonist of cAMP-regulated guanine nucleotide exchange factor 4 (EPAC2) (AID 1645884); conditions: EPAC2 GEF activity, Rap1B-BODIPY-GDP fluorescence; series mostly up to 154 µM;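 further: nucleotide exchange releases bodipy-GDP from Rap1 and this lowers its fluorescence; nearly all actives have a fitted effect of over 65% in size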
# Sequence of Rap guanine nucleotide exchange factor 4 (Homo sapiens) (Q8WZA2 whole entry, looked up): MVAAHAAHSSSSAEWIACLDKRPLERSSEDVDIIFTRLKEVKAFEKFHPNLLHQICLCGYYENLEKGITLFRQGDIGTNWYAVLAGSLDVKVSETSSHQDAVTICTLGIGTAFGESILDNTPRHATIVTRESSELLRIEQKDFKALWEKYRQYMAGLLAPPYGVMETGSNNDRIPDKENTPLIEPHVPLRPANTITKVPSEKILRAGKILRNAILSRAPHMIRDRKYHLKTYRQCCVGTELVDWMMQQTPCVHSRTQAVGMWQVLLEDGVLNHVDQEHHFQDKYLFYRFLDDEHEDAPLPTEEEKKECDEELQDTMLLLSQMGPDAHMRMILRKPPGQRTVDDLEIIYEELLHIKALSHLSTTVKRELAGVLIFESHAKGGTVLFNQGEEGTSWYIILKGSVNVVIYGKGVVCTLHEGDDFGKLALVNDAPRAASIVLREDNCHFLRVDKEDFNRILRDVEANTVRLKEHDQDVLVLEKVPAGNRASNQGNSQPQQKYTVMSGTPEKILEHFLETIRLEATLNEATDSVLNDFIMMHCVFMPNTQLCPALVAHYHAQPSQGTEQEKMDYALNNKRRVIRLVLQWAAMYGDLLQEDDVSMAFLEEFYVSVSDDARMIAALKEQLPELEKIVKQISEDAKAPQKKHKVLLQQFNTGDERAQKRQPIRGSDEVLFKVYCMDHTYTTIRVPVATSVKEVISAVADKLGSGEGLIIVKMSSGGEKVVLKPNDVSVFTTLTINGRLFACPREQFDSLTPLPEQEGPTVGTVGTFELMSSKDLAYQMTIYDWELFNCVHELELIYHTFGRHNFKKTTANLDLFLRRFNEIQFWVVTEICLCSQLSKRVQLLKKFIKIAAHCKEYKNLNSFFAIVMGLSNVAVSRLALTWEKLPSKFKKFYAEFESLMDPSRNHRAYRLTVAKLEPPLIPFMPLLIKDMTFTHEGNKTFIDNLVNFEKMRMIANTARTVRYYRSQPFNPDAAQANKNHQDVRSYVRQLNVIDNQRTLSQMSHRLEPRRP
# [13] = target: Rap guanine nucleotide exchange factor 4 (Homo sapiens) (UniProt Q8WZA2); assay: Confirmatory qHTS for antagonist of cAMP-regulated guanine nucleotide exchange factor 4 (EPAC2) (AID 1645885); conditions: EPAC2 Rap1B-BODIPY-GDP exchange fluorescence, biochemical; series mostly up to 114 µM; further: nearly all actives have a fitted effect of over 25% in size
# [14] = NCATS anti-infectives library activity on the primary C. elegans qHTS viability assay (AID 1745855; calls by dose curve; further: potency means the concentration at half of the fitted maximal effect); conditions: C. elegans worm area imaging, day 7; series mostly up to 41.8 µM
# How it was run: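 Viability read-out is GFP fluorescence of PE254-GFP-FLuc C. elegans, measured by laser cytometry (488 nm) at day 0, 3 and 7. Ten L1 worms per well were incubated 7 days at 21 °C with compounds and bacterial capsules in S medium.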
# [15] = HepG2 viability counterscreen (readout 2: ATP content) against the NCATS DSHEA and TCM libraries (AID 1794840); conditions: ATP content luminescence; series mostly up to 27.3 µM;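 further: HepG2 cells exposed to substances for about 24 h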
# How it was run: (§1)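 Readout 1: cellular protease activity, GF-AFC substrate (25 uM final, 30 min, fluorescence 380/510 nm). Readout 2: ATP content by CellTiter-Glo luminescence after 30 min at RT. Both follow ~24 h exposure of HepG2 cells (1,000/well) to substances.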
# [16] = HepG2 viability counterscreen (readout 1: protease activity) against the NCATS DSHEA and TCM libraries (AID 1794841); conditions: qHTS concentration series; series mostly up to 27.3 µM;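 further: cells exposed to compounds for about 24 h before the protease read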
# How it was run: as §1
structure (smiles),measurement,setting,value
CCCN1CC[C@@H]2c3cc(O)ccc3CC[C@@H]21,activity,[1],1.91%
same,"activity change, negative = inhibition",[2],0.453%
same,activity,[3],-3.17%
same,activity,[4],-0.789%
same,Potency,[5],inactive
same,Potency,[6],inactive
same,Potency,[7],inactive
CNc1ccc2oc(C[C@H]3O[C@@]4(CC[C@H]3C)O[C@H]([C@H](C)C(=O)c3ccc[nH]3)[C@H](C)C[C@H]4C)nc2c1C(=O)O,activity,[1],-3.19%
same,Potency,[2],34.3 µM (active)
same,activity,[3],-35.2%
same,activity,[4],-4.07%
same,Potency,[6],inactive
same,Potency,[7],inactive
CN1CCCC1CCOC(c1cc2nccc(C(=O)O)c2[nH]1)c1ccccc1Cl (stereo not drawn),outcome,[8],inactive
same,Potency,[6],inactive
same,Potency,[9],inactive
same,Potency,[10],inactive
O=c1[nH]cc(N(CCCl)CCCl)c(=O)[nH]1,Potency,[11],inactive
same,Potency,[12],inactive
same,Potency,[13],inactive
same,Potency,[6],inactive
same,Potency,[7],inactive
CN(N=O)c1cc(O)ccc1O,activity,[1],-96.7%
same,Potency,[2],24.3 µM (active)
same,activity,[3],-67.2%
same,activity,[4],-42.7%
same,Potency,[5],inactive
same,Potency,[6],inactive
same,Potency,[7],inactive
CCCN1CCc2cccc3c2[C@H]1Cc1ccc(O)c(O)c1-3,activity,[1],4.79%
same,"activity change, negative = inhibition",[2],5.72%
same,activity,[3],-3.62%
same,activity,[4],6.46%
same,Potency,[5],inactive
same,Potency,[6],inactive
same,Potency,[7],inactive
Cc1sc2ccccc2c1CC1=NCCN1,activity,[1],6.03%
same,"activity change, negative = inhibition",[2],4.23%
same,activity,[3],-6.99%
same,activity,[4],-30.1%
same,Potency,[6],inactive
same,Potency,[7],inactive
COc1ccc2[nH]c3c(c2c1)CCNC3,activity,[1],-6.01%
same,"activity change, negative = inhibition",[2],5.37%
same,activity,[3],-13.7%
same,activity,[4],-2.07%
same,Potency,[5],inactive
same,Potency,[6],inactive
same,Potency,[7],inactive
CCCn1c(C)c(C(=O)c2ccc3ccccc3c2)c2ccccc21,Potency,[11],inactive
same,Potency,[12],inactive
O=c1c2ccccc2[se]n1-c1ccccc1,Potency,[14],18.3 µM (active)
C[C@@H]1O[C@@H](O[C@H]2C[C@@H](O)[C@]3(CO)[C@@H]4C(CC[C@]3(O)C2)[C@@]2(O)CC[C@H]([C@@H]3COC(=O)C3)[C@@]2(C)C[C@H]4O)[C@H](O)[C@H](O)[C@H]1O (stereo partly drawn),Potency,[5],inactive
same,Potency,[6],inactive
N[C@@H](Cn1oc(=O)[nH]c1=O)C(=O)O,Potency,[5],inactive
same,Potency,[6],inactive
same,Potency,[7],inactive
Cc1[nH]c2ccc(O)cc2c1CCN,Potency,[5],inactive
same,Potency,[6],inactive
same,Potency,[7],inactive
CC(N)[C@H](O)c1ccc(O)c(O)c1 (stereo partly drawn),Potency,[5],inactive
same,Potency,[6],inactive
same,Potency,[7],inactive
O=C(NC1CN2CCC1CC2)c1cc2ccoc2cn1 (stereo not drawn),Potency,[5],inactive
same,Potency,[6],inactive
same,Potency,[7],inactive
CCCC[N+]1(C)C2CC(OC(=O)[C@H](CO)c3ccccc3)CC1C1OC12 (stereo partly drawn),Potency,[5],inactive
same,Potency,[6],inactive
C[C@H](N)Cc1cccc(C(F)(F)F)c1,Potency,[5],inactive
same,Potency,[6],inactive
same,Potency,[7],inactive
NC(N)=NOCC[C@H](N)C(=O)O,Potency,[5],inactive
same,Potency,[6],inactive
same,Potency,[7],inactive
C=CCN1CCC23c4c5ccc(O)c4O[C@H]2C(=O)CC[C@@]3(O)C1C5 (stereo partly drawn),Potency,[5],inactive
same,Potency,[6],inactive
same,Potency,[7],inactive
c1ccc2c(N3CCNCC3)cccc2c1,Potency,[5],inactive
same,Potency,[6],inactive
same,Potency,[7],inactive
NC(N)=Nc1ccc2[nH]c3c(c2c1)C[C@@]1(O)[C@H]2Cc4ccc(O)c5c4[C@@]1(CCN2CC1CC1)[C@H]3O5,Potency,[5],inactive
same,Potency,[6],inactive
same,Potency,[7],inactive
[Cl-].[Cl][Pt].[NH2-].[NH2-].c1ccncc1,Potency,[5],3.98 µM (active)
same,Potency,[6],inactive
C[N+](C)(C)CCOC(=O)CBr,Potency,[5],inactive
same,Potency,[6],inactive
same,Potency,[7],inactive
c1ccc2c(c1)[I+]c1ccccc1-2,Potency,[5],inactive
same,Potency,[6],inactive
same,Potency,[7],inactive
CC(=O)NBr,Potency,[5],inactive
same,Potency,[6],inactive
same,Potency,[7],inactive
NC(CCCCCP(=O)(O)O)C(=O)O (stereo not drawn),Potency,[5],inactive
same,Potency,[6],inactive
same,Potency,[7],inactive
O=[N+]([O-])c1ccc2nc(N3CCNCC3)ccc2c1,Potency,[5],inactive
same,Potency,[6],inactive
same,Potency,[7],inactive
C[C@H]1C2Cc3ccc(O)cc3[C@@]1(C)CCN2CC1CC1,Potency,[5],inactive
same,Potency,[6],inactive
same,Potency,[7],inactive
Cc1c2ccncc2c(C)c2c1[nH]c1ccccc12,Potency,[5],inactive
same,Potency,[6],inactive
same,Potency,[7],inactive
COC1=CC(=O)O[C@@H](/C=C/c2ccccc2)C1,outcome,[15],inactive
same,outcome,[16],inactive
same,Potency,[6],inactive
same,Potency,[7],inactive
same,Potency,[9],inactive
same,Potency,[10],inactive
CC(Cc1ccc(OCC(=O)O)cc1)NCC(O)c1cccc(Cl)c1 (stereo not drawn),Potency,[5],inactive
same,Potency,[6],inactive
CCCn1c(=O)c2[nH]c(C3CCCC3)nc2n(CCCOC(=O)c2ccc(S(=O)(=O)F)cc2)c1=O,Potency,[5],inactive
same,Potency,[6],inactive
same,Potency,[7],inactive
CCCCCCCCCCCCCC(=O)O[C@@H]1[C@@H](C)[C@@]2(O)[C@@H](C=C(CO)C[C@@]3(O)C(=O)C(C)=C[C@@H]23)C2C(C)(C)[C@@]21OC(C)=O (stereo partly drawn),Potency,[5],inactive
same,Potency,[6],inactive
CC1(C(=O)O)C2CCC(O2)C1(C)C(=O)O (stereo not drawn),Potency,[5],inactive
same,Potency,[6],inactive
same,Potency,[7],inactive
CN1C2CCC1CC(OC(c1ccccc1)c1ccccc1N)C2 (stereo not drawn),Potency,[5],inactive
same,Potency,[6],inactive
same,Potency,[7],inactive
OC1CCCCC1N1CCC(c2ccccc2)CC1 (stereo not drawn),Potency,[5],inactive
same,Potency,[6],inactive
same,Potency,[7],inactive
